# TGFb inhibitor = blocks TGF-b signaling; HepG2 CAGA-GFP TGF-b/SMAD3 reporter, GFP fluorescence, 18 h; TGF-beta stimulated, 500 pg/mL final; Potency, µM (highest dose often 46.1 µM), for the others: at the highest dose activity, negative = inhibition, most hits filed as inhibitors; actives 1.2% (n = 410,000); AID 588855; also: % is scaled to controls: 0 for no effect and ±100 for the full control effect; nearly all actives have a fitted effect of over 65% in size
#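 GFP signal (ex488/em500-530) from TGF-beta-stimulated HEPG2 CAGA-GFP cells, 500 pg/mL final, 18 h at 37 degrees C in DMEM plus 1% FBS, normalized to unstimulated and DMSO-stimulated controls.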
# S2 tox = reduces viability in counter-screen for ATXN expression inhibitors; S2 cells (HEK-293 line with an ATXN2-luciferase reporter) viability, CellTiter-Fluor protease fluorescence, 24 h; Potency, µM (titrated, usually from 56.7 µM), hits mostly cytotoxic; actives 0.49% (n = 400,000); AID 651635; also: nearly all actives have a fitted effect of over 40% in size
# HT1080 IDH1KD tx = HT-1080 IDH1 knockdown cell toxicity (counter line) | Potency, µM (doses to about 46.1 µM), for inactives: at the highest dose activity, negative = toxicity, most hits filed as cytotoxic | AID 686971 | actives 2% (n = 360,000) | HT-1080 IDH1 knockdown viability, ATP luminescence, 48 h;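 also: 0% = DMSO wells and -100% = cell-free medium wells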
#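 Assay cells: HT-1080 with IDH1 knockdown, 750 per well, RPMI/5% FBS. Exposure: 48 h at 37 °C following 2 h pre-incubation. Read: CellTiter-Glo luminescence; fitted concentration-response, curve class assigned.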
# HT1080NT lethal = kills 2HG-producing HT-1080-NT fibrosarcoma cells; HT-1080-NT fibrosarcoma viability, CellTiter-Glo ATP luminescence, 48 h; Potency, µM (highest dose often 46.1 µM), for the others: top-dose activity, negative = less viability, usual class: cytotoxic; actives 1.6% (n = 360,000);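 also: NT is the 2HG producing partner of a matched IDH1 knockdown line; 0% = DMSO-treated cells and -100% = media-only wells without cells; nearly all actives have a fitted effect of over 55% in size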
#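 Luminescent CellTiter-Glo readout after 48 hours of compound exposure at 37 degrees C defined viability of HT-1080-NT cells. Activity was normalized to DMSO wells and cell-free media wells; concentration-response curves were fitted and assigned curve classes.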
# ATXN2 expr inh = inhibitors of ATXN2 expression. HEK-293 ATXN2-luciferase reporter, luminescence, 24 h. Potency, µM (titrated, usually from 57 µM), without a hit: at the highest dose activity change, negative = inhibition, usual class: inhibitors. actives 0.72% (n = 360,000); also: % is scaled to controls: 0 for no effect and ±100 for the full control effect; nearly all actives have a fitted effect of over 55% in size
#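 ATXN2-luciferase reporter cells (luciferase flanked by upstream and downstream ATXN2 gene portions) were treated 24 h at 37 °C with compounds at up to 57 uM. SteadyGlo luminescence gave expression; GF-AFC fluorescence gave viability.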
# HepG2 tox = counter-screen for TGF-b inhibitors: cytotoxicity in HepG2 cells. AID 588856. actives 0.76% (n = 410,000). HepG2 CAGA-GFP viability, ATP luminescence, 18 h. Potency, µM (top dose mostly 46.1 µM), inactives show at the top dose activity change, negative = cytotoxicity, hits mostly cytotoxic
#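 HepG2 CAGA-GFP cells (1000/well, DMEM with 1% FBS) received compound, then TGF-beta at 500 pg/mL final, and were incubated 18 hours at 37 degrees C. Viability was read by CellTiter-Glo luminescence. Media-only wells were set as complete cell-killing and DMSO as no toxicity.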
# The depositor's hits bear a star; i = inactive; ? = inconclusive; / = no result given; [ ] = another dose, or the depositor's remark. Only some compounds are listed: those with a hit (about 3.8% of all), similar ones and a draw of the others. Calls follow the shape of the dose curve; as a rule, active = well fitted curve in the direction sought with a large enough effect; inconclusive = small, poorly fitted or top-dose-only effect, or another doubt; inactive = no such curve, though single readings can be large; an effect the other way counts as inactive or inconclusive. Potency is read from the fitted curve at half-maximal effect.
SMILES,TGFb inhibitor,S2 tox,HT1080 IDH1KD tx,HT1080NT lethal,ATXN2 expr inh,HepG2 tox
Cc1ccc(O)c(CNCCNCc2cc(C)ccc2O)c1,?,i,?,?,?,-64%
COc1ccc(Br)cc1CNC(=O)c1ccc2c(c1)nc1n2CCCCC1,38%,/,/,/,/,-15%
CC(=O)C1=C(c2ccccc2)N(C(C)=O)n2c(nnc2C2CCCCC2)S1,11µM*,/,/,/,/,11µM*
Cc1ccc2c(C(=O)CCl)c(C)[nH]c2c1,?,i,21µM*,?,20%,-96%
O=C(NN=C(c1ccccc1)c1ccccn1)c1ccccc1,?,?,?,-20%,4µM*,-19%
C[n+]1c2n(c3ccccc31)N=C(c1ccc(Br)cc1)CS2,-19%,?,13µM*,?,?,-33%
CCc1cccc(C)c1NS(=O)(=O)c1ccc2c(c1)CC(C)N2C(=O)C1CC1 (stereo not drawn),?,?,/,/,-23%,-29%
COc1ccc(CN2CCOc3ccc(C(O)c4cccnc4)cc3C2)cc1 (stereo not drawn),/,i,/,/,/,/
OCCN(CCO)CC(O)COc1ccc(Br)cc1 (stereo not drawn),-7%,?,0%,4%,/,-15%
Clc1cccc(Cc2c(-c3cccc(Br)c3)nc3ccc(Br)cn23)c1,?,?,-20%,-22%,26%,-7%
CCCCC(=O)NC(c1ccc(Cl)cc1)c1ccc2cccnc2c1O (stereo not drawn),?,i,?,?,7.9µM*,-60%
Cc1ccc(CN2CCC(CNC(=O)c3cc4ccc5cccnc5c4[nH]3)CC2)cc1,?,/,/,/,/,13µM*
COC(=O)c1cc(NC(=O)CC(=O)c2cccc(N)c2)cc(C(=O)OC)c1,-11%,i,21µM*,?,/,2%
COc1ccc2c(c1)CCc1cnc(-n3ncc(C(=O)NCC(C)(C)CN(C)C)c3C)nc1-2,/,i,/,/,/,/
COc1ccc(-c2cc(C(=O)NN)[nH]n2)cc1OC,-16%,/,?,?,-19%,-3%
CN1CCN(CCCNC(=O)c2ccc(/C=C3\Sc4ccccc4N(Cc4ccccc4F)C3=O)cc2)CC1,?,i,?,23µM*,-16%,-34%
Cc1ccc(Cn2c(C(CO)Nc3nc(-c4ccc(Cl)c([N+](=O)[O-])c4)cs3)nc3ccccc32)cc1 (stereo not drawn),16µM*,?,-26%,?,-21%,-40%
Cc1cc(C)c(S(=O)(=O)Nc2ccc3c(c2)CCC3)c(C)c1,18µM*,i,?,23µM*,?,-87%
Cc1c(C(=O)Nc2ccc(F)cc2F)oc2ccc3c(c12)C(=O)CC(C)(C)O3,19%,i,/,/,34%,-5%
Cc1[nH]n(-c2ccccc2)c(=O)c1C=Nc1cccc2cccnc12,?,i,?,-21%,?,-29%
CCCNC(=O)C1CCC(Cn2c(=O)c3sccc3n(CC(=O)NCc3cccc(OC)c3OC)c2=O)CC1 (stereo not drawn),-22%,i,/,/,15%,0%
Cc1nc2c(sc3nc4c(cc32)COC(C)(C)C4)c(=O)n1CC(=O)NCc1ccco1,-16%,i,?,7.1µM*,63%,2%
CC(=O)c1ccc(-c2cccc(-c3nc4ccccn4c3NC3CCCCC3)c2)cc1,?,16µM*,?,?,?,-25%
O=C(Nc1ccncc1)Nc1cccc(C(F)(F)F)c1,-14%,i,-9%,7%,-20%,-23%
Nc1c(Cl)cc(C=O)cc1Cl,6%,/,/,/,/,0%
